Measurements reported in PubChem BioAssay (NCI).
This is part of a sample that, as a whole, favours compounds with a hit. Of some 83,000 tested, about 20% had one in any assay.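 Treatment: one concentration, 48 hours, 96-well format. Scoring: percent growth, with anything below 10 considered active.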 Values without a mark were called inactive. Active and inactive are the calls of the source.

Key:
Experiment in all cases: NCI-60 one-dose screen, 48 h (100 = growth as untreated, 0 = no growth, -100 = all killed)
Details in all cases: 10 µM unless noted
DU-145 prostate = test system: DU-145 prostate
K-562 leukemia = test system: K-562 leukemia
MALME-3M melanoma = test system: MALME-3M melanoma
MDA-MB-231 breast = test system: MDA-MB-231 breast
RXF 393 renal = test system: RXF 393 renal
SF-268 CNS = test system: SF-268 CNS
SF-295 CNS = test system: SF-295 CNS
SF-539 CNS = test system: SF-539 CNS
UACC-257 melanoma = test system: UACC-257 melanoma
M14 melanoma = test system: M14 melanoma

C[C@@H](CO)[C@@H]1CC[C@]2(C(=O)N3CCN(C)CC3)CC[C@]3(C)[C@H](CC[C@@H]4[C@@]5(C)CC[C@H](O)C(C)(C)[C@@H]5CC[C@]43C)[C@@H]12 was tested. Which growth (DU-145 prostate) did it give?
Its growth is 67.7%.

And the growth (K-562 leukemia)?
The growth was 4.66% (active).

What about the growth (MALME-3M melanoma) of the same compound?
Its growth is 105%.

And the growth (MDA-MB-231 breast)?
Its growth is 82.8%.

What about the growth (RXF 393 renal) of the same compound?
Its growth is 81.5%.

What about the growth (SF-268 CNS) of the same compound?
Its growth is 56.7%.

And the growth (SF-295 CNS)?
Its growth is 90.4%.

And the growth (SF-539 CNS)?
The growth was 86.1%.

What about the growth (UACC-257 melanoma) of the same compound?
Its growth is 98%.

And the growth (M14 melanoma)?
Its growth is 101%.

Which growth (DU-145 prostate) does the source give for Cc1c2ccccc2nc2c1ccc1cccnc12 here?
The growth was 95.6%.

And the growth (K-562 leukemia)?
The growth was 44.1%.

And the growth (MALME-3M melanoma)?
Its growth is 88.3%.

And the growth (MDA-MB-231 breast)?
Its growth is 103%.

And the growth (RXF 393 renal)?
The growth was 108%.

What about the growth (SF-268 CNS) of the same compound?
The growth was 99.8%.

And the growth (SF-295 CNS)?
Its growth is 89.3%.

And the growth (SF-539 CNS)?
The growth was 100%.

And the growth (UACC-257 melanoma)?
The growth was 72.3%.

What about the growth (M14 melanoma) of the same compound?
Its growth is 84.9%.

What does the source list for CCN(CC)CCOc1ccc(Nc2ncc3cc(-c4ccc(O)cc4)c(=O)n(C)c3n2)cc1?
growth (DU-145 prostate): 85.5%; growth (K-562 leukemia): -53.5% (active); growth (MALME-3M melanoma): -43.8% (active); growth (MDA-MB-231 breast): 43.1%; growth (RXF 393 renal): -5.94% (active); growth (SF-268 CNS): 45%; growth (SF-295 CNS): 98.5%; growth (SF-539 CNS): -1.13% (active); growth (UACC-257 melanoma): 66.6%; growth (M14 melanoma): 57.5%

For N=C(N)c1ccc(-c2ccc(-c3ccc(F)cc3)s2)s1, which growth (DU-145 prostate) is on record?
Its growth is -86.3% (active).

What about the growth (K-562 leukemia) of the same compound?
The growth was -61.4% (active).

And the growth (MALME-3M melanoma)?
Its growth is 76.9%.

And the growth (MDA-MB-231 breast)?
The growth was -54.4% (active).

What about the growth (RXF 393 renal) of the same compound?
The growth was -69.1% (active).

What about the growth (SF-268 CNS) of the same compound?
The growth was -19.5% (active).

What about the growth (SF-295 CNS) of the same compound?
The growth was -76.4% (active).

And the growth (SF-539 CNS)?
Its growth is -29% (active).

What about the growth (UACC-257 melanoma) of the same compound?
The growth was -50.2% (active).

What about the growth (M14 melanoma) of the same compound?
The growth was -45.5% (active).

What does the source list for C=CC(C)(O)CC/C=C(\CO)C(=O)OC1C(C)OC(O[C@](C)(C=C)CC/C=C(\CO)C(=O)O[C@H]2C[C@@]3(C(=O)OC4OC(CO)C(O)C(O)C4OC4OC(C)C(OC5OC(CO)C(O)C5O)C(OC5OC(CO)C(O)C(O)C5O)C4O)C(CC2(C)C)C2=CCC4[C@@]5(C)CC[C@H](OC6OC(COC7OC(C)C(O)C(O)C7OC7OCC(O)C(O)C7O)C(O)C(O)C6NC(C)=O)C(C)(C)C5CC[C@@]4(C)[C@]2(C)C[C@H]3O)C(O)C1O (stereo not given in full)?
growth (DU-145 prostate): -91.2% (active); growth (K-562 leukemia): 22.8%; growth (MALME-3M melanoma): -56.2% (active); growth (MDA-MB-231 breast): -29.8% (active); growth (RXF 393 renal): -31.3% (active); growth (SF-268 CNS): -53.4% (active); growth (SF-295 CNS): -59.4% (active); growth (SF-539 CNS): 6.98% (active); growth (UACC-257 melanoma): -53.5% (active); growth (M14 melanoma): -34.1% (active)

Which results are given for CN1CCN(Cc2ccc(NC(=O)c3cncc(C#Cc4cnn5ccccc45)c3)cc2C(F)(F)F)CC1?
growth (DU-145 prostate): 4.16% (active); growth (K-562 leukemia): 1.13% (active); growth (MALME-3M melanoma): -61.3% (active); growth (MDA-MB-231 breast): -7.64% (active); growth (RXF 393 renal): -44.8% (active); growth (SF-268 CNS): -32.8% (active); growth (SF-295 CNS): 20.7%; growth (SF-539 CNS): -58.4% (active); growth (UACC-257 melanoma): 11%; growth (M14 melanoma): -39.6% (active)

How did the growth (DU-145 prostate) turn out when N#CCC1=NC(c2cccs2)=Nc2ccccc2S1 was run?
Its growth is 109%.

And the growth (K-562 leukemia)?
Its growth is 86.5%.

What about the growth (MALME-3M melanoma) of the same compound?
The growth was 99%.

What about the growth (MDA-MB-231 breast) of the same compound?
Its growth is 90.1%.

And the growth (RXF 393 renal)?
The growth was 105%.

What about the growth (SF-268 CNS) of the same compound?
Its growth is 94%.

What about the growth (SF-295 CNS) of the same compound?
The growth was 103%.

What about the growth (SF-539 CNS) of the same compound?
The growth was 101%.

What about the growth (UACC-257 melanoma) of the same compound?
The growth was 94.4%.

And the growth (M14 melanoma)?
The growth was 94%.

How did the growth (DU-145 prostate) turn out when CCOC(=O)c1c(C)nn(CC(O)c2ccccc2)c1NC(=O)Nc1cccc(F)c1 (stereo not given) was run?
Its growth is 94.3%.

And the growth (K-562 leukemia)?
The growth was 88.5%.

And the growth (MALME-3M melanoma)?
The growth was 101%.

What about the growth (MDA-MB-231 breast) of the same compound?
Its growth is 93%.

And the growth (RXF 393 renal)?
Its growth is 85.2%.

And the growth (SF-268 CNS)?
The growth was 83.7%.

What about the growth (SF-295 CNS) of the same compound?
The growth was 78.9%.

And the growth (SF-539 CNS)?
The growth was 98.8%.

And the growth (UACC-257 melanoma)?
Its growth is 91%.

What about the growth (M14 melanoma) of the same compound?
Its growth is 96.2%.

How did the growth (DU-145 prostate) turn out when COc1ccc2nc3ccccc3c(NCc3ccccc3)c2c1 was run?
Its growth is 22.5%.

What about the growth (K-562 leukemia) of the same compound?
The growth was 5.75% (active).

And the growth (MALME-3M melanoma)?
Its growth is 22.5%.

What about the growth (MDA-MB-231 breast) of the same compound?
Its growth is 27.8%.

What about the growth (RXF 393 renal) of the same compound?
Its growth is 5.86% (active).

What about the growth (SF-268 CNS) of the same compound?
The growth was 44.2%.

What about the growth (SF-295 CNS) of the same compound?
Its growth is 19.7%.

And the growth (SF-539 CNS)?
Its growth is 11.8%.

What about the growth (UACC-257 melanoma) of the same compound?
The growth was 27.1%.

And the growth (M14 melanoma)?
The growth was 26%.

For CN(C)c1ccc(C(=NO)c2ccc(N(C)C)cc2)cc1, which growth (DU-145 prostate) is on record?
Its growth is 56%.

What about the growth (K-562 leukemia) of the same compound?
Its growth is 17%.

And the growth (MALME-3M melanoma)?
The growth was 29.8%.

And the growth (MDA-MB-231 breast)?
The growth was 63.5%.

What about the growth (RXF 393 renal) of the same compound?
Its growth is 33.5%.

What about the growth (SF-268 CNS) of the same compound?
Its growth is 50.6%.

What about the growth (SF-295 CNS) of the same compound?
The growth was 3.86% (active).

And the growth (SF-539 CNS)?
The growth was 33.7%.

What about the growth (UACC-257 melanoma) of the same compound?
The growth was 41.4%.

What about the growth (M14 melanoma) of the same compound?
The growth was 17.4%.

COc1ccc(-c2cc(C(=O)N3N=C(c4ccc(N)cc4)CC3c3ccccc3)c3ccccc3n2)cc1 (stereo not given) was tested. Which growth (DU-145 prostate) did it give?
Its growth is 21.8%.

And the growth (K-562 leukemia)?
Its growth is 19.8%.

What about the growth (MALME-3M melanoma) of the same compound?
Its growth is 54.6%.

What about the growth (MDA-MB-231 breast) of the same compound?
Its growth is 62.9%.

And the growth (RXF 393 renal)?
The growth was 51.1%.

What about the growth (SF-268 CNS) of the same compound?
Its growth is 51.5%.

And the growth (SF-295 CNS)?
Its growth is 6.86% (active).

And the growth (SF-539 CNS)?
Its growth is 13.4%.

What about the growth (UACC-257 melanoma) of the same compound?
The growth was 47.2%.

What about the growth (M14 melanoma) of the same compound?
The growth was 17.2%.

For CCN(C(=O)N1CCN(c2cc3c(cc2F)c(=O)c(C(=O)O)cn3C2CC2)CC1)c1nc(-c2ccc(C)cc2)cs1, which growth (DU-145 prostate) is on record?
The growth was 23.6%.

And the growth (K-562 leukemia)?
The growth was 16%.

And the growth (MALME-3M melanoma)?
The growth was 14.7%.

And the growth (MDA-MB-231 breast)?
The growth was 6.79% (active).

And the growth (RXF 393 renal)?
Its growth is 21.8%.

What about the growth (SF-268 CNS) of the same compound?
Its growth is 21%.

What about the growth (SF-295 CNS) of the same compound?
Its growth is -3.48% (active).

What about the growth (SF-539 CNS) of the same compound?
Its growth is 20.2%.

What about the growth (UACC-257 melanoma) of the same compound?
The growth was 14.6%.

What about the growth (M14 melanoma) of the same compound?
Its growth is 19.6%.
